Measured values as given in PubChem BioAssay (NCI).
Compounds without any hit were thinned out: in the full panel of roughly 79,000, 15% have a hit. Cut-off read from the data, not from the text of the source: active = growth inhibition above about 70%; inactive = the rest.

How the values were obtained:
[1] = NCI Yeast Anticancer Drug Screen. Data for the rad50 strain (AID 155);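 note: 0% = growth of vehicle-only cultures of the same strain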; conditions: S. cerevisiae rad50 strain growth inhibition; at 50.0 µM; stronger effect = higher value
Procedure, shortened: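 Yeast carrying a defined DNA repair defect were exposed to test compounds, and growth was compared with vehicle-treated controls to give percent inhibition.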

[2] = NCI Yeast Anticancer Drug Screen. Data for the mec2-1 strain (AID 157); conditions: S. cerevisiae mec2-1 strain, at 50.0 µM, stronger effect = higher value
Procedure, shortened: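 Cells of the genetically defined mec2-1 yeast strain are incubated with test compound. Inhibition of growth is calculated against vehicle-treated controls.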

[3] = NCI Yeast Anticancer Drug Screen. Data for the sgs1 mgt1 strain (AID 161);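 note: 0% = growth of cultures given vehicle only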; conditions: S. cerevisiae sgs1 mgt1 strain, at 50.0 µM, stronger effect = higher value
Procedure, shortened: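 Read-out: growth inhibition vs vehicle controls. Cells: mutant yeast strain deficient in DNA damage repair.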

[4] = NCI Yeast Anticancer Drug Screen. Data for the cln2 rad14 strain (AID 165);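 note: 0% = growth equal to vehicle treated cultures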; conditions: S. cerevisiae cln2 rad14 strain, at 50.0 µM, stronger effect = higher value
Procedure, shortened: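 The screen exposed genetically defined yeast (cln2 rad14) to test compounds and scored growth inhibition relative to vehicle-treated controls.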

[5] = NCI Yeast Anticancer Drug Screen. Data for the bub3 strain (AID 167); conditions: S. cerevisiae bub3 mutant strain, at 50.0 µM, stronger effect = higher value
Procedure, shortened: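 Compounds were applied to a genetically altered yeast strain carrying a cell-cycle control defect. Growth inhibition was scored against vehicle-treated controls.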

[6] = NCI Yeast Anticancer Drug Screen. Data for the mlh1 rad18 strain (AID 175); conditions: S. cerevisiae mlh1 rad18 strain growth inhibition; at 50.0 µM; stronger effect = higher value
Procedure, shortened: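 Compound-treated yeast growth, normalised to vehicle controls. Strain bears defined DNA repair mutations.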

Measured: growth inhibition

COC(=O)[C@@H]1[C@H]2C[C@@H]3c4[nH]c5ccccc5c4CCN3C[C@@H]2CC[C@@H]1O
inactive: [1] 1.5% | [2] -9.55% | [3] 13.9% | [4] 2.15% | [5] 5.45% | [6] 1.25%

CCCCCCCCCCCCCC/C=N/Nc1ccc([N+](=O)[O-])cc1[N+](=O)[O-]
inactive: [1] 21.3% | [2] 24% | [3] 13.5% | [4] 6.25% | [5] -2% | [6] 22.8%

O=C(O)C1=CC(c2ccccc2O)=NCCN1
inactive: [1] -20.8% | [2] -0.75% | [3] 0.7% | [4] -34.6% | [5] -4.1% | [6] 3.6%

O=C(CN1C(=O)c2ccccc2C1=O)NCC(=O)N(C(=O)NC1CCCCC1)C1CCCCC1
inactive: [1] 23.1% | [2] 2.3% | [3] 27.9% | [4] 11.8% | [5] -3.35% | [6] 5%

CC(c1ccccc1)n1cnc2c(=S)nc[nH]c21 (stereo unspecified)
inactive: [1] 17.1% | [2] -20.9% | [3] -7.55% | [4] 3.35% | [5] -5.85% | [6] -9.95%

C/C=C/C=N/NS(=O)(=O)c1ccc(C)cc1
inactive: [1] 11.3% | [2] 17.8% | [3] -4.1% | [4] -45.4% | [5] -1% | [6] -12.4%

O=C1c2ccccc2C(=O)c2cc(N=Nc3c(O)ccc4ccccc34)ccc21
inactive: [1] 2.05% | [2] 35.9% | [3] -6% | [4] 4.25% | [5] 2.7% | [6] 2.1%

Cn1c(=O)c2c(nc(CCCCCCCCc3nc4c(c(=O)n(C)c(=O)n4C)n3C)n2C)n(C)c1=O
inactive: [1] -7.5% | [2] 19.9% | [3] -24.8% | [4] -45% | [5] -14.8% | [6] -14.7%

O=C(COc1ccc(Cl)cc1)OCCCl
inactive: [1] 10% | [2] 8.3% | [3] 9.1% | [4] 0.35% | [5] 9.3% | [6] 8.3%

CCCC(=O)Nc1ccc(N=Nc2ccccc2)cc1
inactive: [1] 8.15% | [2] 43.4% | [3] 58.3% | [4] -15.9% | [5] 46.1% | [6] 57.5%

Nc1ncnc2c1ncn2C1OC(CO)C(NC(=O)C(N)CCC(=O)O)C1O (stereo unspecified)
inactive: [1] 1.75% | [2] -4.2% | [3] 21.6% | [4] -9.4% | [5] -0.9% | [6] -5.3%

CC(=O)N(C)c1ccc(NC(=O)/C=C/c2ccccc2)cc1
inactive: [1] 0.15% | [2] 4.25% | [3] 15.7% | [4] -9.85% | [5] 28.1% | [6] 17.1%

COc1cc(Br)c(Br)cc1Br
inactive: [1] 6.8% | [2] 4.35% | [3] -17.7% | [4] 12.5% | [5] 4.9% | [6] 10.5%

COc1ccc(NC(=S)N=Nc2c(O)[nH]c3ccccc23)cc1
inactive: [1] -43.2% | [2] -50% | [3] -33.9% | [4] -13.8% | [5] -41.4% | [6] -30.6%

O=C(/C=C/c1ccccc1)NC1C=Nc2ccccc2NC1=O (stereo unspecified)
inactive: [1] 13.8% | [2] 18.2% | [3] 7.2% | [4] -11.9% | [5] 7.05% | [6] 16.1%

CC[N+](C)(CC)CCOC(=O)c1ccccc1Oc1ccc(C)cc1
inactive: [1] 23.1% | [2] -2.45% | [3] 7.8% | [4] -11.8% | [5] -2.1% | [6] 0.9%

O=C/C(Cl)=C\Nc1ccc(C(=O)O)cc1
inactive: [1] -0.25% | [2] 2.15% | [3] -0.2% | [4] -23.1% | [5] -0.4% | [6] -10.7%

CCN(CC)C(=O)C1CC=CCC1C(=O)O (stereo unspecified)
inactive: [1] 41.3% | [2] 19.3% | [3] 23.9% | [4] -38.5% | [5] 1.85% | [6] 30.1%

Cc1cccc(NC(=O)NC(O)C(Cl)(Cl)Cl)c1 (stereo unspecified)
inactive: [1] 1.65% | [2] -3.35% | [3] -6.25% | [4] -43% | [5] -16.6% | [6] 0.95%

CCC(=O)/C=C/c1ccccc1
inactive: [1] -1.55% | [2] -14.2% | [3] -22.1% | [4] -23.9% | [5] -34.5% | [6] -47.6%

CC1CC[C@@]23CCC4(C)[C@@](C=CC5[C@@]6(C)CCC(=O)C(C)(C)C6CC[C@]54C)(OC2=O)[C@@H]3[C@H]1C (stereo partly specified)
inactive: [1] -14.8% | [2] -17.6% | [3] -14.7% | [4] -15.1% | [5] -14.5% | [6] -8.15%

CC(=O)CC(=O)Nc1ccc(-c2ccccc2)cc1
inactive: [1] 19.7% | [2] 3.95% | [3] 18.1% | [4] -16.2% | [5] -6.9% | [6] -0.35%

O=c1cc(Nc2ccccc2Cl)[nH]c(=O)[nH]1
inactive: [1] 9.8% | [2] 2.2% | [3] -5.15% | [4] -41.8% | [5] -27.4% | [6] -13.2%

NC1C(O)OCC(O)C1O (stereo unspecified)
inactive: [1] -0.35% | [2] 9.3% | [3] 10.2% | [4] 7.25% | [5] 19.4% | [6] 23.1%

c1ccc2c(c1)[nH]c1c2ncc2[nH]c3ccccc3c21
inactive: [1] -2.7% | [2] 2.85% | [3] -7.35% | [4] -60.2% | [5] -1.8% | [6] 7.25%

Nc1ccc(S(=O)(=O)S(=O)(=O)c2ccc(N)cc2)cc1
inactive: [1] -0.1% | [2] 1.95% | [3] -3.55% | [4] 12.4% | [5] -0.9% | [6] -2.95%

CN(CC(=O)O)c1ncc2c(n1)-c1ccccc1SC2
inactive: [1] 20.5% | [2] 4.95% | [3] 5.15% | [4] 10.3% | [5] -14.3% | [6] -6.3%

CCCCn1c(=O)cc(C(=O)O)c2ccccc21
inactive: [1] 1.7% | [2] -12.7% | [3] -0.5% | [4] -9.25% | [5] -7.9% | [6] 0.05%

CCCCCNC(=O)CCC
inactive: [1] 22.6% | [2] 1.2% | [3] 25.6% | [4] 5.6% | [5] 7.05% | [6] 40.9%

CCOC(=O)Nc1nc(-c2ccccc2)c(C)s1
inactive: [1] -23.2% | [2] -20.8% | [3] -16.8% | [4] -7.1% | [5] -44.9% | [6] -2.15%

CCCc1cc(C(=O)OC/C(C)=N/O)c2ccccc2n1
inactive: [1] -8.15% | [2] 0.7% | [3] 11.3% | [4] -7.75% | [5] 24.6% | [6] 9.4%

COc1cccc2cc[nH]c12
inactive: [1] 0.2% | [2] 11.2% | [3] -9.2% | [4] 10.8% | [5] 7.7% | [6] 8.6%

O=C1C(=S)Nc2cccc(F)c21
inactive: [1] 38% | [2] 45% | [3] 33.2% | [4] -3.65% | [5] 43.7% | [6] 33%

C=CCOC(=O)CCCCC(=O)OCC=C
inactive: [1] 3.1% | [2] 4.15% | [3] 3.65% | [4] 6.1% | [5] 19.9% | [6] 0.1%

O=c1oc2nc(-c3ccccc3)[nH]c(=O)c2c(O)c1Cc1ccccc1
inactive: [1] 6.35% | [2] 2.75% | [3] 1.55% | [4] 8.7% | [5] 27.6% | [6] 26.9%

CCC1(C)N=C(C)C(C)S1 (stereo unspecified)
inactive: [1] -7.6% | [2] -1.3% | [3] -13.7% | [4] 4.9% | [5] -16.3% | [6] 6.2%

COc1cc2c3c(c1)SC(C)C(=O)N3CCN2 (stereo unspecified)
inactive: [1] -7.85% | [2] -19.9% | [3] 2.55% | [4] 10.2% | [5] -3.5% | [6] 6.55%

O=[N+]([O-])c1ccc(S(=O)(=O)c2ccc(N=CN3CCCC3)cc2)cc1
inactive: [1] 22.9% | [2] 16.4% | [3] 18.4% | [4] 4.05% | [5] 18% | [6] 23%

CSC1C(=O)Nc2ccccc21 (stereo unspecified)
inactive: [1] -8.5% | [2] -17.6% | [3] 4.1% | [4] -13.1% | [5] -34.5% | [6] -3%

CO[C@H]1C=C[C@]23c4cc5c(cc4CN(CC2O)[C@@H]3C1)OCO5 (stereo partly specified)
inactive: [1] 8.65% | [2] -11.7% | [3] 26.4% | [4] 12.6% | [5] 2.55% | [6] -20.9%

O=C1CCC2CCC(=O)N12
inactive: [1] 1.25% | [2] -2.2% | [3] -10.3% | [4] 2.1% | [5] -11.2% | [6] 5.65%
